The source of these data is PubChem BioAssay.

The source made the active and inactive calls. Unless noted, no rule for the calls is given here.

A short description of test [1]: compound effects on lung adenocarcinoma cell viability – A549, calcein-AM fluorescence, 48 h, basal, profiling panel (AID 1162). Also: test concentration not given here. The settings on record: higher = more signal.
Test [2] can be described thus: compound effects on differentiated 3T3-L1 adipocyte viability – cell-based, 3T3-L1 adipocytes, calcein-AM fluorescence, 48 h, basal, profiling panel (AID 1163). Also: test concentration not given here. Particulars: 3T3-L1 adipocytes viability, higher = more signal.
A short description of test [3]: compound effects on hepatocellular carcinoma cell viability – HepG2, calcein-AM fluorescence, 48 h, basal, profiling panel (AID 1164). Also: test concentration not given here. Particulars: higher = more signal.
The nature of test [4]: compound effects on multiple myeloma cell viability – MM1S, calcein-AM fluorescence, 48 h, basal, profiling panel (AID 1165).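 Also: viability of MM1S multiple myeloma cells under basal unstimulated conditions; test concentration not given here.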 The settings on record: higher = more signal.
Test [5] in a line: calcein-AM signal in unstimulated myeloma cells – cell-based, calcein-AM fluorescence, 48 h, PK04 Diversity Set, profiling panel (AID 1166).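 Also: cells grown under basal conditions without added stimulus; test concentration not given here.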 The settings on record: RPMI8226 myeloma viability, higher = more signal.
The nature of test [6]: JC-1 mitochondrial signal, unstimulated HepG2 cells – cell-based, JC-1 fluorescence, 24 h, 100 nL compound, profiling panel (AID 1167). Also: test concentration not given here. Particulars: HepG2 mitochondrial potential, higher = more signal.
The nature of test [7]: JC-1 mitochondrial signal, unstimulated adipocytes – cell-based, JC-1 fluorescence, 3T3-L1 adipocytes, 24 h, 100 nL compound, profiling panel (AID 1168). Also: test concentration not given here. The settings on record: JC-1 mitochondrial fluorescence, higher = more signal, called active from +8 up or from −8 down.
Test [8] is described as follows: JC-1 mitochondrial signal, unstimulated myeloma cells – cell-based, JC-1 fluorescence, RPMI8226, 24 h, 100 nL compound, profiling panel (AID 1169). Also: test concentration not given here. The settings on record: JC-1 mitochondrial potential fluorescence, higher = more signal.
Test [9] in a line: JC-1 mitochondrial signal, unstimulated MM1S myeloma – cell-based, JC-1 fluorescence, 24 h, 100 nL compound, profiling panel (AID 1170). Also: test concentration not given here. The settings on record: MM1S mitochondrial potential, higher = more signal.
Test [10] can be described thus: resazurin metabolic signal in A549 cells – cell-based, resazurin fluorescence, 24 h, PK04 Diversity Set, profiling panel (AID 1171). Also: test concentration not given here. The settings on record: A549 viability, higher = more signal, called active from +8 up or from −8 down. For orientation: Resazurin is reduced to fluorescent resorufin, in cell work by metabolically active cells.
Test [11] is described as follows: resazurin metabolic signal in HepG2 cells – cell-based, resazurin fluorescence, 24 h, PK04 Diversity Set, profiling panel (AID 1172). Also: test concentration not given here. Particulars: HepG2 viability, higher = more signal.
Test [12] is described as follows: budding yeast growth changes without added modifier – OD600, strain BY4716, 24 h, basal condition, primary screen (AID 1173). The settings on record: S. cerevisiae BY4716 growth, OD600, 24 h; higher = more signal, called active from +8 up or from −8 down.
A short description of test [13]: viability profiling in MM1S myeloma cells – cell-based, resazurin fluorescence, basal, 24 h, PK04 Diversity Set, profiling panel (AID 1174). Also: test concentration not given here. The settings on record: higher = more signal, called active from +8 up or from −8 down.
Test [14] addresses Dihydroorotate dehydrogenase (quinone), mitochondrial (Plasmodium falciparum (isolate 3D7)) (UniProt Q08210). In words: inhibition of P. falciparum DHODH – biochemical, C-terminal His tag, absorbance 600 nm, primary screen (AID 1175).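 Also: recombinant parasite enzyme with a five histidine tag at its C terminus; test concentration not given here.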 The settings on record: PfDHODH enzyme, DCIP absorbance 600 nm; higher = more signal, called active from +8 up or from −8 down.
A short description of test [15]: inhibition of PAO1 biofilm formation – strain PAO1, LB-PBS medium, absorbance 600 nm, primary screen (AID 1176). Also: test concentration not given here. Particulars: P. aeruginosa PAO1 growth/biofilm, A600, 12 h; higher = more signal.
Test [16] can be described thus: growth modulation of vineyard yeast isolate – strain RM11-1a, OD600, basal, 24 h, primary screen (AID 1177).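 Also: cultures grown under basal conditions with no added stressor; test concentration not given here.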 Particulars: S. cerevisiae RM11-1a growth, OD600, 24 h; higher = more signal, called active from +8 up or from −8 down.
The nature of test [17]: growth of efflux-deficient E. coli DRC39 – strain DRC39, OD650, 24 h, E. coli filamentation inducers, primary screen (AID 1178).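 Also: growth measured as culture turbidity by optical density at 650 nm; test concentration not given here.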 The settings on record: E. coli DRC39 acrAB, higher = more signal, called active from +8 up or from −8 down.
A short description of test [18]: growth of efflux-deficient E. coli DRC39 – strain DRC39, OD650, 48 h, E. coli filamentation inducers, primary screen (AID 1179).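 Also: screen aims at cell division blockers that make cells filament.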 Particulars: E. coli DRC39 delta-acrAB growth, higher = more signal, called active from +8 up or from −8 down.
The nature of test [19]: viability profiling in RPMI8226 myeloma cells – cell-based, resazurin fluorescence, basal, 24 h, PK04 Diversity Set, profiling panel (AID 1180).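 Also: RPMI8826 multiple myeloma cell line at 5000 cells per well; test concentration not given here.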 The settings on record: higher = more signal.
In test [20] the target is E3 ubiquitin-protein ligase XIAP (Homo sapiens) (UniProt P98170). In words: small molecules binding XIAP protein – biophysical, small-molecule microarray, fluorescence 635 nm, primary screen (AID 1181).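 Also: score merges 667 nm emission and signal to noise over triplicate slides.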 The settings on record: higher = more signal.
Chain of E3 ubiquitin-protein ligase XIAP (Homo sapiens) (P98170 whole entry, looked up): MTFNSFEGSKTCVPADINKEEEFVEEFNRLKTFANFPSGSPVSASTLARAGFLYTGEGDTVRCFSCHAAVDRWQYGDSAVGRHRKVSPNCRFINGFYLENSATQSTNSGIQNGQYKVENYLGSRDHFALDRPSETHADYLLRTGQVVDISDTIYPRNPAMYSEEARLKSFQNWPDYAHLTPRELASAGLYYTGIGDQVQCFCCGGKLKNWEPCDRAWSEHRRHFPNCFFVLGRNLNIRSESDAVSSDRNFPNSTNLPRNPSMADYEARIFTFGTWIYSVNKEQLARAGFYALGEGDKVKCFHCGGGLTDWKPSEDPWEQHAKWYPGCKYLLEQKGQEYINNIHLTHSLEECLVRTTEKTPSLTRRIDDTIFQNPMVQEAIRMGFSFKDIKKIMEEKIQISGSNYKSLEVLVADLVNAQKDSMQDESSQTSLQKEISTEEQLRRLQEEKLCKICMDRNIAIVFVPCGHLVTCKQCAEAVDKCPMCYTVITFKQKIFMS

Chain of Dihydroorotate dehydrogenase (quinone), mitochondrial (Plasmodium falciparum (isolate 3D7)) (Q08210 whole entry, looked up): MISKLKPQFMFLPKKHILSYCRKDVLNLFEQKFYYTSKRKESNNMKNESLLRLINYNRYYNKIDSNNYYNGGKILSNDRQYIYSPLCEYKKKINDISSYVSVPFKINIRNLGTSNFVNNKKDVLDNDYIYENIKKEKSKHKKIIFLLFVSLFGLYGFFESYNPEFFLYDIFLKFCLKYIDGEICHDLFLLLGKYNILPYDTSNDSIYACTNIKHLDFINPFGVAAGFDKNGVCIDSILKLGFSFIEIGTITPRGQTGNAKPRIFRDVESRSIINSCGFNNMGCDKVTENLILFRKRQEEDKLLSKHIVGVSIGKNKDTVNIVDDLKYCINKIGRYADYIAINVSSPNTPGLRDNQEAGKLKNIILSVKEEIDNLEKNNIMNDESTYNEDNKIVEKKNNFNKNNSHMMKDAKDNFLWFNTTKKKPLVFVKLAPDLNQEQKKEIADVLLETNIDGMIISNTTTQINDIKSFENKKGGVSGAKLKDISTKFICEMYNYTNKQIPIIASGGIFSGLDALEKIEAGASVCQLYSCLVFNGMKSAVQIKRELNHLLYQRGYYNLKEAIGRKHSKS

`CC#CCO[Si](C#CCCCCCC)(C(C)C)C(C)C`: the z-score in [1] is -0.5; in [2], -0.381; in test [3], -0.23; in test [4], -1.52; in test [5] it was -1.03; in test [6], -1.15. The z-score in test [7] was -0.552 (inactive); in [8], -0.69; in [9], -1.3; in test [10] it was 0.518 (inactive); in [11], 0.296; in test [12], -9.54 (active). Besides, the z-score is 0.486 (inactive) in test [13]; 0.501 (inactive) in [15]; 0.0606 (inactive) in test [16]; -0.0081 (inactive) in test [17]; 0.448 (inactive) in test [18]; 0.166 in test [19]. Further, the composite z-score in test [14] was -0.487 (inactive); in [20], -0.22.

Regarding `COCCOC(=O)N1C(=O)[C@@]2(c3cc(C#CCC(C(=O)OC)C(=O)OC)ccc31)[C@H](C(=O)N1CCc3cc(OC)c(OC)cc3C1)[C@H]1C(=O)O[C@H](c3ccccc3)[C@H](c3ccccc3)N1[C@@H]2c1ccc(O)cc1`, the z-score was 0.373 in test [1]; 0.643 in test [2]; 0.391 in test [3]; -0.422 in [4]; -1.54 in [5]; 0.448 in test [6]. Besides, the z-score in [7] is -0.216 (inactive); in test [8], 0.109; in test [9], 0.516; in [10], 0.0392 (inactive); in test [11], 0.227; in [12], 0.541 (inactive). Also, the z-score in test [13] is -0.0494 (inactive); in test [15] it was -0.0757 (inactive); in [16], 1.34 (inactive); in test [17], 0.992 (inactive); in test [18] it was 0.199 (inactive); in test [19], -0.888. Further, the composite z-score is -0.0728 (inactive) in test [14] and -0.0034 in [20].

Consider `CN1C(=O)[C@]2(CCS(=O)(=O)c3ccccc3)N=C(c3ccc(OCCCO)cc3)O[C@@H]2c2ccccc21`, for which the z-score in test [1] is -0.189; in test [2] it was -1.15; in test [3], 0.881; in test [4] it was -2.04; in test [5], -1.77; in test [6] it was -0.447. Besides, the z-score in [7] is -0.466 (inactive); in [8], -0.852; in test [9] it was 0.48; in test [10] it was -0.015 (inactive); in [11], -0.0688; in [12], 0.902 (inactive). In addition, the z-score is -0.101 (inactive) in test [13]; -0.0279 (inactive) in [15]; 2.34 (inactive) in [16]; 0.124 (inactive) in test [17]; -0.687 (inactive) in test [18]; -1.02 in test [19]. The composite z-score in [14] is 0.349 (inactive); in test [20], 0.0506.

Consider `[N-]=[N+]=NCc1ccccc1C[C@]1(C(=O)O)COC(c2ccc(OCCCO)cc2)=N1`, for which the z-score in test [1] is 0.608; in test [2], -0.379; in test [3], 0.383; in test [4], -0.175; in test [5], 0.345; in [6], -0.578. In addition, the z-score was -0.634 (inactive) in test [7]; -0.285 in [8]; -0.261 in [9]; 0.0946 (inactive) in test [10]; 0.24 in [11]; 0.59 (inactive) in [12]. The z-score is -0.591 (inactive) in [13]; 0.37 (inactive) in [15]; -0.163 (inactive) in [16]; -0.149 (inactive) in test [17]; -0.0558 (inactive) in test [18]; -0.279 in [19]. Moreover, the values for the composite z-score in test [14] and in [20] were 1.54 (inactive) and -0.445, respectively.

Take `O=C1c2ccccc2[C@](Cc2ccccc2I)(C(=O)O)[C@H](c2ccc(CO)cc2)N1Cc1ccccc1`: the z-score in [1] was 1.48; in [2], 0.431; in test [3] it was 1.04; in test [4], 0.295; in [5] it was -1.66; in test [6], 0.275. Also, the z-score in [7] is 0.0449 (inactive); in test [8] it was -0.601; in test [9], -0.349; in test [10], -1.45 (inactive); in test [11], -0.52; in test [12] it was -1.72 (inactive). The z-score in test [13] is -0.427 (inactive); in [15], -0.121 (inactive); in test [16] it was -2.09 (inactive); in test [17], 0.656 (inactive); in [18], 1.39 (inactive); in test [19], -0.831. Besides, the values for the composite z-score in test [14] and in test [20] were -5.63 (inactive) and 0.147, respectively.

Consider `C=CCC(OC(C)=O)[C@@H]1[C@@H](N(Cc2ccc(-c3cccc(C(F)(F)F)c3)o2)C(=O)c2cccc3ccccc23)c2cc(OCCCO)ccc2N1C(=O)c1ccc2ccccc2n1` (stereo not given in full), for which the z-score was -0.16 in test [1]; 0.953 in test [2]; -0.0619 in [3]; -0.142 in [4]; -2.18 in test [5]; 2.43 in test [6]. Moreover, the z-score is -0.637 (inactive) in test [7]; 0.307 in [8]; 0.582 in test [9]; -0.871 (inactive) in [10]; -0.892 in test [11]; -0.606 (inactive) in test [12]. For the same compound, the z-score in test [13] was -0.864 (inactive); in [15], -0.51 (inactive); in [16], 0.356 (inactive); in [17], 0.249 (inactive); in test [18] it was -0.195 (inactive); in test [19] it was -0.804. In addition, the results for the composite z-score in [14] and in test [20] were 0.995 (inactive) and -0.227, respectively.

On to `C=C(/C(=C/C[C@H](OC(=O)c1ccncc1)c1ccccc1OCCO)c1cc(C(=O)OC)ccc1OC)C(C)C`, for which the z-score in test [1] was 0.0292; in test [2], 0.322; in [3] it was -0.275; in test [4], -1.85; in test [5], -0.122; in test [6], 0.589. Besides, the z-score in [7] is -0.617 (inactive); in test [8], -0.429; in test [9], 0.00378; in test [10] it was 1.47 (inactive); in [11], 0.456; in test [12] it was 0.0223 (inactive). Besides, the z-score in test [13] is -0.493 (inactive); in test [15], 0.297 (inactive); in [16], 0.0488 (inactive); in [17], -0.822 (inactive); in [18], -0.869 (inactive); in [19], 0.956. Moreover, the composite z-score is -4.24 (inactive) in [14] and -0.0478 in [20].

Regarding `CC=CC(O)C1C=CC2C(=O)N(C)C(=O)C2N1NC(=O)OC(C)(C)C` (stereo not given), the z-score in test [1] was -0.73; in test [2] it was -0.604; in [3] it was -0.39; in test [4] it was -0.354; in [5], -0.303; in test [6] it was -1.55. The z-score in test [7] was -0.238 (inactive); in [8] it was 0.397; in [9], 0.163; in test [10], -0.383 (inactive); in [11], -1; in test [12], 0.906 (inactive). The z-score in test [13] was -0.524 (inactive); in test [15], -0.0625 (inactive); in test [16] it was -0.243 (inactive); in test [17], -0.447 (inactive); in [18], -0.504 (inactive); in test [19] it was -0.939. Also, the composite z-score is -0.0735 (inactive) in test [14] and 0.0621 in [20].
